# Shown are actives, neighbours in structure and some others; about 1.4% of the full set was active somewhere.
# BJeLR lethal = BJeLR cell viability loss; BJeLR (HRASV12) viability, CellTiter-Glo ATP luminescence, 48 h; inhibition, % (concentration not given with the values); 300,000 compounds, 0.17% hits; AID 1554; in the data active means inhibition above about 50%
# PrP UTR inh = suppresses PrP 5' UTR mRNA reporter expression | cell-based PrP 5' UTR mRNA reporter, plate reader | inhibition, % (concentration not given with the values) | 340,000 compounds, 0.35% hits | AID 488862; in the data active means inhibition above about 52%; further: 0 = median of the neutral control wells
# Mtb hypoxia rep = Mtb hypoxia fluorescent reporter inhibition. M. tuberculosis hypoxia-regulated fluorescent reporter, fluorescence. fluorescence inhibition, % (test concentration not listed). 300,000 compounds, 0.1% hits. AID 1159583; in the data active means fluorescence inhibition mostly above about 23%, no sharp cut-off; inactive means mostly below about 17%
# RecA intein inh = inhibitors of M. tuberculosis RecA intein splicing; P9WHJ3; cell-free RecA intein splicing, fluorescence; inhibition, % (concentration not given with the values); 290,000 compounds, 0.75% hits; AID 2221; in the data active means inhibition above about 30%;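 further: 0% = vehicle wells and 100% = reference inhibitor control wells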
# Target sequence (P9WHJ3 whole entry, looked up): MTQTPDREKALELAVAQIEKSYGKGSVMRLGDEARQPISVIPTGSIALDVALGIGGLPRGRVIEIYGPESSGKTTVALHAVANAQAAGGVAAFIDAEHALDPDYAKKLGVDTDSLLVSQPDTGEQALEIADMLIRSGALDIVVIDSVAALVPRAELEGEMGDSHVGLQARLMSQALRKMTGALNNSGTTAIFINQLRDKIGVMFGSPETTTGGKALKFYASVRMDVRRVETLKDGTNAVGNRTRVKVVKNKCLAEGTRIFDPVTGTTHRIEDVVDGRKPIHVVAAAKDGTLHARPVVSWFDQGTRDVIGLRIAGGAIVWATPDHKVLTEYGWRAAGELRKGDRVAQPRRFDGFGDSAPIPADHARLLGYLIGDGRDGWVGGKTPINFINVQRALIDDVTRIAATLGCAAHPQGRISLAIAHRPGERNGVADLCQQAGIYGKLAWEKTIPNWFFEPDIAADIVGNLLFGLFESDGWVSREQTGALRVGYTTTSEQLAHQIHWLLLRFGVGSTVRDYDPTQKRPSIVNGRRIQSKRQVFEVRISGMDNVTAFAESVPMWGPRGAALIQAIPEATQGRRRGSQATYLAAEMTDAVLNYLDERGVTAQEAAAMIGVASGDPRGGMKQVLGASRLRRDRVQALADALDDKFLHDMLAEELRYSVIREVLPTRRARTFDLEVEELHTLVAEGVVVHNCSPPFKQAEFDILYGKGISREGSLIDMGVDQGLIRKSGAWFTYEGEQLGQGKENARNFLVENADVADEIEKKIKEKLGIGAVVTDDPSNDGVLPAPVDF
# PrPC TRFRET = inhibitors of human cell surface prion protein PrPC | P04156 | TR-FRET read-out | inhibition, % at 13.8 µM | 370,000 compounds, 0.43% hits; in the data active means inhibition above about 24%; further: 0% = median of the test wells and 100% = reference compound wells
# SARS 3CLpro inh = SARS-CoV 3CLpro protease inhibition; recombinant SARS-CoV 3CLpro, quenched FRET peptide cleavage; inhibition, % at 6 µM; 290,000 compounds, 0.14% hits; AID 1706; in the data active means inhibition above about 12%
# GFP chromo cs = counter-screen: blocks GFP chromophore formation; shares compounds with RecA intein inh; cell-free GFP chromophore formation, fluorescence; EC50, µM; 2,100 compounds, 83% hits; call rule not given here
# The depositor's hits bear a star; x = not tested or not shown.
SMILES,BJeLR lethal,PrP UTR inh,Mtb hypoxia rep,RecA intein inh,PrPC TRFRET,SARS 3CLpro inh,GFP chromo cs
Cc1ccc(C(=O)COC(=O)C2CCC2)cc1,-4.0,-22.0,x,4.8,x,4.5,x
O=C1OCC2=Nc3cccc4cccc(c34)N12,x,x,x,x,0.6,x,x
O=C(O)CN1C(=O)/C(=C\c2cccc(OCc3ccc(Cl)cc3Cl)c2)SC1=S,2.7,-17.7,x,40.5*,2.7,5.0,21.4*
CCCCN1C(=O)C(NC(C)=O)c2cc(Br)ccc21 (stereo not given),1.0,-21.9,x,-3.7,0.1,3.8,x
COc1ccc(C2C=CCN(C(=O)OCc3ccccc3)CC(=O)N2Cc2ccc(F)cc2)cc1 (stereo not given),x,x,20.9,x,x,x,x
COCCN(C(=O)CCl)C(C(=O)NC1CCCCC1)c1ccccc1C (stereo not given),11.3,-7.0,11.4,46.6*,-0.2,6.1,25.6*
CCN1C(=O)C2C(C1=O)C(c1cccc(OC)c1)N1C(=O)c3ccccc3NC(=O)C21 (stereo not given),x,x,2.7,x,x,x,x
COC(=O)Cc1[nH]nc2c1C(c1c[nH]c3ccccc13)C(C#N)=C(N)O2 (stereo not given),1.4,-30.2,9.3,86.5*,-3.6,-0.8,>38
COc1cc(C(c2c(C)[nH][nH]c2=O)c2c(C)[nH][nH]c2=O)cc(Cl)c1O,10.5,-26.6,4.5,88.1*,-4.6,-5.5,0.741*
O=C1c2ccccc2C(=O)C12OC2c1ccc(Cl)cc1 (stereo not given),-2.6,x,x,71.6*,x,2.6,>38
CCCCNC(=O)CCCCC(=O)NN=Cc1ccccc1Cl,x,x,3.1,x,x,x,x
CCCc1nn(-c2ccccc2)c2c1C(c1cccs1)C(C#N)=C(N)O2 (stereo not given),-4.0,-31.2,2.2,66.6*,3.4,-4.9,16.5*
O=C(CCn1cnc(-c2ccccc2)c1-c1ccccc1)NN=Cc1ccccc1O,x,x,-0.8,x,x,x,x
COc1ccc(/C=C2/SC(=S)N(CCCC(=O)Nc3cccc(O)c3)C2=O)cc1,7.3,9.9,1.3,38.3*,1.4,5.2,>38
CCOc1ccc(C=NNC(=O)C(C)N(c2ccc(OC)cc2)S(C)(=O)=O)cc1 (stereo not given),x,x,3.6,x,x,x,x
CCOC(=O)C/C(C)=N/NC(=O)COc1ccccc1C,-5.3,-18.6,x,61.9*,-5.2,0.3,12.9*
CCOC(=O)N/N=C\c1ccc(OC(=O)c2ccco2)cc1,2.1,-26.9,x,34.1*,6.7,-1.3,>38
Cc1[nH]n(-c2ccccc2)c(=O)c1C(c1cccc([N+](=O)[O-])c1O)c1c(C)[nH]n(-c2ccccc2)c1=O,-6.9,-9.1,12.9,92.6*,-9.9,-0.8,1.31*
COc1ccc(OCc2cc(C(=O)N3CCCC(OC)C3)no2)c2ccccc12 (stereo not given),-0.8,-47.1,x,35.2*,-3.5,1.7,30.4*
CCOC(=O)c1ccccc1Nc1cn(C(C)=O)c2ccccc12,5.1,-25.7,x,5.0,-2.2,-1.4,x
CC(Cl)C(=O)N1c2ccccc2CCc2ccccc21 (stereo not given),-6.4,-14.9,7.8,0.2,-7.1,1.8,x
CC1CC(=O)c2c(cc3c(-c4c(O)cc(O)c5c(O)c6c(cc45)OC(C)CC6=O)c(O)cc(O)c3c2O)O1 (stereo not given),-11.3,-28.5,x,95.7*,x,-0.4,2.5*
CC(=O)O[C@H]1CC[C@@]2(C)C(CCC3C2CC[C@]2(C)OC(=O)CCC32)C1 (stereo not given in full),-2.7,-31.5,10.5,7.7,6.7,-1.6,x
O=[N+]([O-])c1cc(C=Nc2cccc3c(O)cccc23)ccc1Cl,-7.2,x,x,64.4*,x,3.9,32.5*
CSc1nnc(NC(=O)c2nc(S(=O)(=O)Cc3ccccc3)ncc2Cl)s1,5.8,-15.3,x,72.2*,-6.5,-3.3,30.1*
SMILES,BJeLR lethal,PrP UTR inh,Mtb hypoxia rep,RecA intein inh,PrPC TRFRET,SARS 3CLpro inh,GFP chromo cs
COc1cc(N=Nc2cccc(S(N)(=O)=O)c2)c2ccccc2c1N,6.5,-31.9,4.0,45.4*,-43.3,2.7,33.3*
CCCNC(=O)c1nnsc1S(=O)(=O)c1ccc(Cl)cc1,x,9.7,8.1,x,5.3,3.6,x
CCOC1OC(C(=O)N2CCN(C)CC2)=CC(C2CCCCC2)C1CCCO (stereo not given),x,x,-3.5,x,x,x,x
COC(=O)Cc1[nH]nc2c1C1(C(=O)N(Cc3ccc(Cl)cc3)c3ccccc31)C(C#N)=C(N)O2 (stereo not given),4.0,-19.7,x,15.2,-6.5,4.6,x
CC=CC(=O)Nc1cccc(C2=NOC3(C2)CC(C(N)=O)N(C(=O)CC(c2ccccc2)c2ccccc2)C3)c1 (stereo not given),x,x,8.5,x,x,x,x
CCOC(=O)C1C2COc3ccc(Cl)cc3C2N2C(=O)C(C)NC(=O)[C@@]12C (stereo not given in full),x,x,-1.9,x,x,x,x
CC(C)Cn1cnc2c(c(-c3ccccc3)c(-c3ccccc3)n2Cc2ccco2)c1=N,5.8,2.3,x,19.3,-6.4,1.0,x
NS(=O)(=O)c1ccc(NN=C/C=C/c2ccccc2[N+](=O)[O-])cc1,x,x,12.1,x,x,x,x
CCOc1cc(/C=C(\C#N)C(=O)Nc2cccc(C(=O)O)c2)ccc1OCc1ccccc1Cl,-4.7,-20.7,x,x,-4.4,10.4,x
OCCC1CC(O)C(O)[C@@]2(CCCO2)O1 (stereo not given in full),x,x,5.3,x,x,x,x
CCc1ccc(/C=C2\SC(=S)N(CCCC(=O)NCCCN3CCOCC3)C2=O)cc1,x,x,x,x,-12.0,x,x
CC(C)C(=O)N1CCN(c2nc(-c3ccccc3)c3c(c2C#N)CCCC3)CC1,-2.1,-11.4,0.3,31.0*,-8.1,4.2,>38
CCOc1cc(CNc2ccc(O)cc2)ccc1OCc1ccc(Cl)cc1Cl,5.4,-12.2,x,39.7*,x,-2.4,>38
CN(N)C(=S)Nc1ccc(Cl)cc1,6.7,4.5,3.7,30.5*,-0.9,0.2,>38
CCCc1nnc(NC(=O)c2nc(S(=O)(=O)Cc3ccc(C)cc3)ncc2Cl)s1,5.1,-25.2,x,84.5*,-5.1,-5.6,>38
COc1ccc(/C=N/NC(=O)c2nn(-c3ccc(C)c(C)c3)c(=O)c3ccccc23)cc1,-2.5,-7.6,x,-1.5,5.5,-4.7,x
Cc1ccc(N(C(=O)CCl)C(C(=O)NC2CCCCC2)c2cccnc2)cc1C (stereo not given),101.2*,x,21.7,71.6*,2.2,9.2,2.57*
Cc1[nH]nc2c1C(c1c[nH]c3ccccc13)C(C#N)=C(N)O2 (stereo not given),-16.4,-27.1,x,90.1*,-3.8,-6.0,7.55*
COC(=O)Cc1[nH]nc2c1C(c1ccc(O)c(OC)c1)C(C#N)=C(N)O2 (stereo not given),-1.8,-18.7,9.9,76.8*,-5.9,-4.2,30.9*
CCOC(=O)C(C#N)C(c1cccnc1)c1c(C)[nH][nH]c1=O (stereo not given),-11.0,3.7,1.3,78.2*,-1.1,1.5,11.5*
CSCCC1C(C#N)=C(N)Oc2n[nH]c(-c3cccs3)c21 (stereo not given),-10.1,-25.6,13.7,84.9*,-4.3,-4.2,9.13*
CC(C(=O)CC(=O)OC(C)(C)C)C(O)c1ccccc1 (stereo not given),x,x,5.2,x,x,x,x
